Results reported in PubChem BioAssay AID1508619 (National Center for Advancing Translational Sciences (NCATS), 2020).
Results filed as inconclusive are left out. Active and inactive are the calls of the source. Calls come from the whole dose curve; as a rule, active = well fitted inhibition curve with a large enough effect; inconclusive = small, poorly fitted or top-dose-only effect; inactive = no such curve, though single readings can be large or run the other way.

Assay: Counterscreen qHTS for Identification of Calcium Integrin Binding Protein 1 (CIB1) Competitor
Details: series mostly up to 114 µM; activity, negative = inhibition: at the top concentration
How it was run: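 Counterscreen FP assay: CIB1-GST 1 uM in 5 mM HEPES pH 7.4, 125 mM NaCl, 5 mM CaCl2, 0.01% Tween20, with compounds up to 114 uM for 15 min, then 100 nM FITC-labelled scrambled peptide, 15 min, polarization read ex 480/em 540.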
% is set by controls: 0 for no effect and ±100 for the full control effect; potency is the fitted concentration of half-maximal effect.

| Compound | activity, negative = inhibition | Potency |
| --- | --- | --- |
| CCOc1ccc(CCNC(=O)c2ccc(N3N=C(C)CC3=O)cc2)cc1OCC | -10.4% (inactive) |  |
| C=CCNc1oc(-c2cccc3ccccc23)nc1C#N | -15.5% (inactive) |  |
| O=C1c2cccc(O)c2C(=O)c2c(O)cc(CO)cc21 | 2.61% (inactive) |  |
| Cc1c(C)n(Cc2ccc(-c3ccccc3C(=O)O)cc2)c2ccc(C(=O)N[C@@H](C)c3ccc([N+](=O)[O-])cc3)cc12 | 6.01% (inactive) |  |
| C=CCNc1oc(-c2ccc(-c3ccccc3)cc2)nc1C#N | -5.95% (inactive) |  |
| Cc1ccc(S(=O)(=O)Nc2cc3c(cc2C(=O)Nc2nc(-c4ccccc4)cs2)OCO3)cc1 | 106% (inactive) |  |
| Cc1cc(NS(=O)(=O)c2ccc(NC(=O)Cc3ccc(F)c(Cl)c3)cc2)no1 | -12.5% (inactive) |  |
| Oc1c(Cl)cc(Cl)c(Cl)c1Cc1c(O)c(Cl)cc(Cl)c1Cl | 87.1% (inactive) |  |
| Cn1c(NC2=NC3(CCCC3)C3=C(CCCC3=O)N2)nc2ccccc21 | -10.7% (inactive) |  |
| Cc1ccc2nc3sc(C(=O)NCc4ccco4)cc3cc2c1 |  | inactive |
| CCCCCCCCCCCCCCCC[N+](C)(C)CCN(Cc1ccc(OC)cc1)c1ncccn1 | 73.9% (inactive) |  |
| Oc1cccc2c(-c3nn[nH]n3)ccnc12 | -28.8% (inactive) |  |
| N#Cc1ccc(N[S+](=O)([O-])c2ccc(Nc3nc(-c4ccccc4)cs3)cc2)cc1 |  | 44.7 µM (active) |
| COC(=O)c1ccc(O)c2ncc(-c3ccc(C(=O)NCCCN(C)C)cc3)cc12 | 174% (inactive) |  |
| CCc1ccc(NC(=O)C(=O)NNC(=O)c2cccs2)cc1 | 56.2% (inactive) |  |
| CO[C@@]12[C@H](COC(N)=O)C3=C(C(=O)C(C)=C(N)C3=O)N1C[C@@H]1N[C@@H]12 | -15.1% (inactive) |  |
| N#Cc1cnc(NS(=O)(=O)c2ccc(NC(=O)Cc3ccc(F)c(Cl)c3)cc2)s1 | 2.29% (inactive) |  |
| O=C(Cc1ccccc1)NC(c1ccco1)c1cc(Cl)c2cccnc2c1O (stereo not given) | 50.2% (inactive) |  |
| O=C(NNC(=O)c1nc2ccccc2[nH]1)OCc1ccccc1 | -15.8% (inactive) |  |
| Cc1cc2nc3ccc(=[N+](C)C)cc-3sc2cc1N |  | 44.7 µM (active) |
| COC(=O)c1cc(Cl)ccc1NS(=O)(=O)C(F)(F)F | 5.61% (inactive) |  |
| O=[N+]([O-])c1ccc(O)c2ncccc12 | -1.58% (inactive) |  |
| Cc1ccc([S+](=O)([O-])Nc2nn3c(=O)c4ccccc4nc3s2)cc1C | 28.9% (inactive) |  |
| CSc1cc2c(s1)c1cnn(Cc3cccc(N)c3)c(=O)c1n2C | -44.6% (inactive) |  |
| O=C1CCCC2=C1C1(CCOCC1)N=C(Nc1nc3ccccc3o1)N2 | 7.29% (inactive) |  |
| O=c1c2ccccc2nc2sc(NS(=O)(=O)c3ccc4c(c3)CCC4)nn12 | 54.9% (inactive) |  |
| O=Cc1c(-c2ccccc2)no[n+]1[O-] | -2.24% (inactive) |  |
| CN1CCc2cccc3c2[C@H]1Cc1ccc(O)c(O)c1-3 | -18.5% (inactive) |  |
| NC(=O)c1ccnc2c(O)cccc12 | -3.57% (inactive) |  |
| C[C@H]1COC2=C1C(=O)C(=O)c1c2ccc2c1CCCC2(C)C | 9.4% (inactive) |  |
